# Laboratory results as given in PubChem BioAssay (NCATS).
# The source made the active and inactive calls. The call rests on the fitted dose curve; in most records, active means well fitted curve in the direction sought with a large enough effect; inconclusive means small, poorly fitted or top-dose-only effect, or another doubt; inactive means no such curve, though single readings can be large or run the other way.
# Test: Validation qHTS assay for inhibitors of Activation Induced Cytidine Deaminase (AID): UDG Counterscreen signal (AID 1347427)
# Conditions: biochemical UDG counterscreen, fluorescence signal; series mostly up to 115 µM
# Excerpt: Assay Provider (PI) Patricia Gearhart Ph.D.
# National Institute on Aging
# National Institute of Health (NIH), Bethesda, MD
# Assay Provider (PI) Rahul Kohli Ph.D.
# Perelman School of Medicine
# University of Pennsylvania, Philadelphia, PA
# Activation-Induced Deaminase (AID) is a cytosine deaminase which converts cytosine into uracil within stretches of ssDNA. The presence of uracil in DNA initiates a cascade of mutagenic DNA repair to introduce point mutations and DNA double strand breaks. Specific targeting of AID to the immunoglobulin heavy chain loci (Igh) promotes mutagenesis in the antibody variable region for somatic hypermutation (SHM) or switch regions leading to class switch recombination (CSR). However, AID also plays a role in accumulating unnecessary mutations across the genome. Mis-targeting of AID results in the initiation of tumor development and leads to greater drug resistance among cancer cells when continually expressed. To identify an AID inhibitor, a small molecule library will be screened in collaboration with NCATS core facility at NIH. To confirm biological function, inhibitors will be examined in an in vitro murine B-cell activation assay and subsequent secondary validation screens. Top molecules will be further screened to identify inhibitory efficacy against a wild type primary splenocytes assay. Using these approaches, we hope to identify a small molecule with great efficacy and low toxicity for use as a molecular probe to further characterize AID's intricacies, or even as a therapeutic.
# A FRET based analysis of cytosine deamination, was developed to identify potential inhibitors of AID catalytic activity. This screen has two signal output, Read 1 evaluates the AID inhibition response. The second readout (Read 2) evaluates UDG response and is uses as a counterscreen to exclude false positive inhibitors. Inhibition in AID and inactivity in the UDG signal is the desired outcome for this assay.
# SEQUENCE No. (e.g., 1, 2, 3, etc.); […] (e.g., Cells, Incubation, Reagent, etc.); VALUE; DESCRIPTION
# 1a; Reagent; 3 uL; [4/3x] 1 uM AID/2.67 U/mL UDG
# 1b; Reagent; 3 uL; 2 U/mL UDG
# 1c; Reagent; 3 uL; 1 uM AID
# 2a; Compound; 46 nL; Follow-up plates (0.64 uM - 10 mM)
# 2b; Control; 46 nL; ATA ([…] - 10 mM)
# 3; Time; 10 min; incubation at room temperature
# 5; Time; 4 hr; incubation at room temperature
# 6; Reagent; 4 uL; [2x] 250 mM NaOH
# 7; Time; 15 sec; centrifuge at 1000 rpm
# 8; Time; 30 min; incubation at room temperature
# 9a; Detection; fluorescence (Read 1: AID); EnVision (PerkinElmer) plate reader, 540 excitation and 590 emission filters
# 9b; Detection; fluorescence (Read 2: UDG); EnVision (PerkinElmer) plate reader, 560 excitation and 665 emission filters
# NOTES (numbers refer to sequence above)
# 1a; Reagents were dispensed in a medium-binding black solid-bottom Greiner plates (789176F) using a BioRptr liquid dispenser. Dispense 3 uL of [4/3x] 1 uM AID (provided by Kohli lab) and [4/3x] 2 U/mL UDG (NEB M0280L) into columns 1, 2, 5 to 48.
# 1b; Dispense 3 uL of [4/3x] 2 U/mL UDG into column 3.
# 1c; Dispense 3 uL of [4/3x] 1 uM AID into column 4.
# 2b; 10 mM Aurintricarboxylic Acid (Sigma A1895) (ATA, 8-point, n = 2, 1:2.5 dilution in column 2) double pin-transferred (Dip Factor = 2) using the Kalypsys (Wako USA) pintool equipped with a 1536 pinhead for a [final] range of 186 nM - 114 uM.
# 3; Room temperature incubation.
# 4; Dispense 1 uL of substrate mixture from the Kohli lab [4x] […] DJC20 and [4x] 250 nM DJC23 into columns 1 to 48 .
# 5; Room temperature incubation.
# 6; Dispense 4 uL of substrate mixture [2x] 250 mM NaOH into columns 1 to 48.
# 7; Centrifugation step to remove bubbles.
# 8; Room temperature incubation
# 9a; Fluorescence signal (column label AID) was read using the EnVision plate reader. Excitation filter = 540(8) nm, barcode = 311; Emission filter = 590(20) nm, barcode = 217; Mirror = D555, barcode = 405.
# 9b; Fluorescence signal (column label UDG) was read using the EnVision plate reader. […]
row,Compound,outcome
1,C[C@]12N[C@H](Cc3ccccc31)c1ccccc12,inactive
2,CCCN(CCC)C1CCc2ccc(O)cc2C1 (stereo not given),inactive
3,NC(N)=NOCCC(N)C(=O)O (stereo not given),inactive
4,CNCCc1c[nH]c2ccc(O)cc12,inactive
5,CC1=NN=C(c2ccc(N)cc2)c2cc3c(cc2C1)OCO3,inactive
6,c1ccc2sc(C3(N4CCCCC4)CCCCC3)cc2c1,inactive
7,C[C@@H]1O[C@H](C[N+](C)(C)C)C[C@H]1O,inactive
8,NC(CP(=O)(O)O)C(=O)O (stereo not given),inactive
9,CC[C@@H](C(N)=O)N1CCCC1=O,inactive
10,CC(C)Oc1cccnc1N(C)C1CCN(Cc2ccccc2)CC1,inactive
11,CNCCc1ccc(O)c(O)c1,inactive
12,NCc1cc(=O)[nH]o1,inactive
13,CCCCc1ccc(C(=O)O)nc1,inactive
14,CC(C)NC(C)Cc1ccc(I)cc1 (stereo not given),inactive
15,NC1CCc2cc(O)c(O)cc2C1 (stereo not given),inactive
16,Cc1c(C(=O)c2cccc3ccccc23)c2cccc3c2n1[C@H](CN1CCOCC1)CO3,inactive
17,CS(=N)(=O)CC[C@H](N)C(=O)O (stereo not given in full),inactive
18,CCCN1CCC[C@H](c2cccc(O)c2)C1,inactive
19,NC(CCP(=O)(O)O)C(=O)O (stereo not given),inactive
20,Cn1cnc(CCN)c1,inactive

row,Compound,outcome
1,NC1CC1c1ccccc1 (stereo not given),inactive
2,O=C(O)[C@@H]1CCN1,inactive
3,C/C=C(/C)C(=O)O[C@H]1C(C)=C2[C@H]([C@@H]1OC(=O)CCCCCCC)[C@@](C)(OC(C)=O)C[C@H](OC(=O)CCC)[C@@]1(O)[C@H]2OC(=O)[C@@]1(C)O,inactive
4,O=C(Cc1ccc(Cl)c(Cl)c1)N1CCCCC1CN1CCCC1 (stereo not given),inactive
5,C#CCOC(=O)C1=CCCN(C)C1,inactive
6,C=CCN1CC[C@]23CCCCC2[C@H]1Cc1ccc(O)cc13 (stereo not given in full),inactive
7,O=C1CCCN1CC#CCN1CCCC1,inactive
8,COC(=O)[C@@H](N)CCCN=C(N)N[N+](=O)[O-],inactive
9,CN[C@@H]1C[C@@H](c2ccc(Cl)c(Cl)c2)c2ccccc21,inactive
10,O=C(N[C@H]1CN2CCC1CC2)c1ccc(Cl)cc1,inactive
11,CN1C2CCC1CC(OC(=O)c1cc(Cl)cc(Cl)c1)C2 (stereo not given),inactive
12,Oc1ccc2c3c1O[C@H]1c4[nH]c5c(c4C[C@@]4(O)[C@@H](C2)N(CC2CC2)CC[C@]314)C[C@@]1(O)[C@H]2Cc3ccc(O)c4c3[C@@]1(CCN2CC1CC1)[C@H]5O4,inactive
13,c1ccc(C2(c3ccccc3)CC2C2=NCCN2)cc1 (stereo not given),inactive
14,C[C@]12CCC3C(CC[C@H]4C[C@H](O)CC[C@]34C)C1CC[C@@H]2C(=O)CO (stereo not given in full),inactive
15,CC[C@@]1(O)C(=O)OCc2c1cc1n(c2=O)Cc2cc3ccccc3nc2-1,inactive
16,Cc1nccc2c1[nH]c1ccccc12,inactive
17,c1ccc(CCCN2CCN(CCOC(c3ccccc3)c3ccccc3)CC2)cc1,inactive
18,CC(=O)NCCc1c[nH]c2ccccc12,inactive
19,C[C@@H](N)Cc1cnc[nH]1,inactive
20,C[N+]1(C)C2CCC1CC(OC(=O)C(CO)c1ccccc1)C2 (stereo not given),inactive
